CYP2C9 activ = increases human cytochrome P450 2C9 activity | hit rate 1.4% among 96,000 | P11712 | activation factor at 5 µM | recombinant CYP2C9, luciferin-H conversion, luminescence; active compounds read high; factor 1 = untreated enzyme, 0 = blocked;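 active = activation factor of 2 or more for CYP2C9 at a 5 µM dose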;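 also: 0 = sulfaphenazole-blocked wells and 1 = vehicle-only wells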
CYP2C9 inhib = human CYP2C9 inhibition. inhibition, % at 5 µM. hit rate 20% among 96,000. CYP2C9 Supersomes, luciferin-H conversion, luminescence;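 active = blocking of liver enzyme CYP2C9 beyond about 50% at 5 µM, limit read from the data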
PostGolgi yeast = growth inhibition of a yeast mutant, post-Golgi transport screen. hit rate 0.9% among 98,000. inhibition, % at 10 µM. post-Golgi transport phenotypic cell assay;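 also: yeast cells grown in 1536-well plates; yeast grown about 18 h at 30C before absorbance read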
PostGolgi ctrl = inhibits growth of the yeast control strain; inhibition, % at 10 µM; AID 738; hit rate 5% among 98,000; efflux-deficient yeast background strain, growth absorbance A615, 16 h
CYP2C19 inhib = inhibitors of human CYP2C19 | hit rate 21% among 96,000 | CYP2C19 Supersomes, luciferin-H EGE luminescence, 30 min | inhibition, % at 5 µM | P33261;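 active = CYP2C19 inhibition above a set limit at 5 µM in the primary screen, cut at about 50% in these data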;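 also: plate controls were negative control wells for no effect and 2.5 mM tranylcypromine positive control for full effect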
Target sequence (P33261 whole entry, looked up): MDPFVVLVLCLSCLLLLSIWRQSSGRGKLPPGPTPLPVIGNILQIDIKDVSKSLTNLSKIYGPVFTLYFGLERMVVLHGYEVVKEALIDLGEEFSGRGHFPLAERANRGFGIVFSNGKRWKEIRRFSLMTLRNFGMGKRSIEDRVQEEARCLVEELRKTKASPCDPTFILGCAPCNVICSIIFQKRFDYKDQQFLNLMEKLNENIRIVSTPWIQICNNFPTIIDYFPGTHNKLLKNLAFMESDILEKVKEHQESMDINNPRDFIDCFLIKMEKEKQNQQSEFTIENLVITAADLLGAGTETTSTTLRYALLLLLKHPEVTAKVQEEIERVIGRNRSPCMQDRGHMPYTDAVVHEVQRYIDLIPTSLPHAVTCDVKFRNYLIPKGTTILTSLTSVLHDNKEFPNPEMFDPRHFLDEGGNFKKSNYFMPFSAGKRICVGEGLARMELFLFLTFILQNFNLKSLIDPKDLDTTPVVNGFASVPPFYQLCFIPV
CYP2C19 act = cytochrome P450 2C19 (human) activation; P33261; recombinant CYP2C19, luciferin-H EGE luminescence; active compounds read high; 0 = fully inhibited enzyme, 1 = untreated enzyme; activation factor at 5 µM; 96,000 tested, under 10 active;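 active = activation factor of at least 2 at 5 µM in the primary screen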;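 also: 0 = wells with 2.5 mM tranylcypromine and 1 = vehicle-only wells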
Starred values were filed as active, the others as inactive; / = not tested or not shown. Rows were chosen to be rich in hits. Some 32% of all compounds tested hit in one or more screens of this group. Rule as the data show it, unless noted: active = inhibition above about 30%; inactive = the rest.

SMILES	CYP2C9 activ	CYP2C9 inhib	PostGolgi yeast	PostGolgi ctrl	CYP2C19 inhib	CYP2C19 act
Cc1ccc2c(c1Br)/C(=N/N1C(=O)c3ccccc3C1=O)C(=O)N2	0.5	51*	-5	5	30	0.7
Cn1c(C(=O)NCc2cccnc2)cc2sccc21	1	-2	-2	-9	34	0.7
CCNC(=O)CN(CCc1ccccc1)S(C)(=O)=O	0.8	18	-7	7	72*	0.3
C=CCn1c(SCc2c(C)noc2C)nc2sc3c(c2c1=O)CCCC3	0.2	78*	-3	15	22	0.8
Cc1[nH]nc(-c2ccc(O)c(C)c2O)c1-c1cnn(-c2ccccc2)c1	0	99*	-11	8	99*	0
CCN(CC)c1nc(-c2cccc(OC)c2O)nc2ccccc12	1.1	-9	-3	32*	4	1
Cc1ccc(S(=O)(=O)N(C)c2ccc(OCC(=O)O)cc2)cc1	0.7	34	1	-1	-1	1
CCC(=O)N1c2ccccc2[C@@H](N(C(C)=O)c2ccccc2)C[C@H]1C	1	2	-13	3	16	0.8
Cc1cc(C)n2nc(-c3sccc3-n3cccc3)cc2n1	0.7	29	-10	35*	21	0.8
O=C(Cn1cnc2ccccc2c1=O)NCCC(=O)Nc1ccc2c(c1)OCCO2	0.5	51*	2	6	14	0.9
CC1CCCN(S(=O)(=O)c2ccc3c(c2)CCN3C(=O)C2CCC2)C1 (stereo unspecified)	0.7	28	9	12	2	1
CCn1c(CNc2ccccc2Cl)nnc1SCC(=O)OC1CCCCC1	0.6	45	0	17	70*	0.3
COc1ccc(N(CC(=O)N2c3ccccc3CC2C)S(=O)(=O)c2c(C)nn(C)c2C)cc1 (stereo unspecified)	0.2	77*	-3	9	80*	0.2
COc1ccc(-c2nnc(SCc3cc(C)ccc3C)n2N)cc1	1.2	-16	-3	4	62*	0.4
Cc1ccc(C(=O)c2coc3c2C(=O)C(=O)c2ccccc2-3)cc1	0.3	72*	81*	70*	46	0.5
Cc1ccccc1NC(=O)CSc1nc2ccccc2o1	0.9	10	-7	5	59*	0.4
O=C(c1cn(-c2ccccc2)nc1-c1cccs1)N1CCN(c2ccccc2)CC1	0	98*	-1	44*	96*	0
O=C(c1ccc(Cl)cc1)c1cnc(-c2ccc(Cl)cc2)s1	1.1	-6	-9	6	64*	0.4
Cc1csc2ncc(C(=O)Nc3ccc4c(c3)OCCO4)c(=O)n12	1.2	-16	/	/	6	0.9
N#Cc1ccccc1NC(=O)CSc1nnc(-c2ccccc2O)n1-c1ccccc1	0.4	64*	-1	17	33	0.7
O=C(CSc1nc(-c2ccc(F)cc2)cs1)NC(=O)NCc1ccco1	1.6	-63	9	6	2	1
Cc1cc(O)ccc1Nc1nc2ccccc2nc1Nc1ccc(O)cc1C	0	96*	16	-2	87*	0.1
Cc1nc2ccc(C(=O)N3CCN(c4ccccn4)CC3)cc2s1	0.9	7	-4	-2	8	0.9
O=S(=O)(c1ccc(F)cc1)N1CCN(c2nc(-c3ccc(F)cc3)cs2)CC1	1.1	-6	-2	37*	-6	1.1
COc1ccc(NC(=O)CSc2ncn(-c3ccccc3)n2)cc1Cl	0.6	37	1	18	37	0.6
SMILES	CYP2C9 activ	CYP2C9 inhib	PostGolgi yeast	PostGolgi ctrl	CYP2C19 inhib	CYP2C19 act
CSc1ccccc1-c1nnc(-c2ccccc2)o1	2.4*	-136	15	18	3	1
CCCN(CCC)CC(=O)Nc1cccc2c1OCO2	0.7	34	-1	4	38	0.6
NC(=O)CSc1nnc(Cc2csc(Nc3ccccc3)n2)n1Cc1ccccc1	0.5	49	-7	8	66*	0.3
C=CCN1CCN(C(c2cc(OC)ccc2OC)c2nnnn2CC2CCCO2)CC1 (stereo unspecified)	1	-1	14	3	-4	1
CCOC(=O)N1CCC(NC(=O)C2CCN(S(=O)(=O)c3cccc4cccnc34)CC2)CC1	1.5	-46	2	5	-6	1.1
O=C(CC1COc2ccccc2O1)NCCc1ccccc1 (stereo unspecified)	0.6	42	-7	9	54*	0.5
CCCn1c(SCC(=O)NCc2ccccc2)nnc1-c1ccncc1	1	2	19	-11	16	0.8
Cn1cc([N+](=O)[O-])c(C(=O)Nc2nc(-c3ccc(Cl)cc3)cs2)n1	1.1	-5	1	40*	-9	1.1
COc1ccc(NC(=O)C2Cc3ccccc3CN2C(=O)c2ccccc2)cn1 (stereo unspecified)	0.8	19	24	6	12	0.9
CCOC(=O)/C=C1\SCC(=O)N1Cc1nnc(-c2ccccc2Br)o1	0.3	72*	1	6	76*	0.2
O=C1/C(=C\c2cccnc2)SC(=S)N1C1CCS(=O)(=O)C1 (stereo unspecified)	0.6	41	6	9	-9	1.1
CCS(=O)(=O)N1CCCC(C(=O)NCCCOC)C1 (stereo unspecified)	1	3	-12	-1	16	0.8
Cc1cc(OCC(=O)N(C)C)c2c(-c3ccccc3)cc(=O)oc2c1	0.4	64*	5	8	16	0.8
CCOC(=O)C1CCN(S(=O)(=O)c2cccc(-c3cn4cccnc4n3)c2)CC1	1.1	-7	16	0	4	1
O=C(CSc1nc2ccc(Cl)cc2o1)NCc1ccc2c(c1)OCO2	0.4	61*	7	15	23	0.8
O=C(Nc1ccc(-n2cnnn2)cc1)C1CCCN1C(=O)NC1CCCCC1 (stereo unspecified)	0.4	59*	2	5	66*	0.3
COc1ccc(C(C)=O)cc1CSc1nnc(C)s1	1	-2	-10	4	66*	0.3
CCCCC(CC)COC1(c2ccccc2)OC(=O)c2ccccc21 (stereo unspecified)	0.5	46	0	-1	28	0.7
C=CCSc1nncn1/N=C/c1ccc(OC)cc1	0.6	36	6	0	82*	0.2
Cc1ccc(CNC(=O)[C@@H]2CCC(=O)N2Cc2ccco2)cc1	1	4	6	6	32	0.7
COc1ccc(C(=O)Nn2cnc3scc(-c4cccs4)c3c2=O)c(O)c1	/	/	2	24	/	/
CCOc1ccc(-n2c(SCC(=O)NCc3ccco3)nc3c(c2=O)SCC3)cc1	0.4	62*	-1	12	26	0.7
COc1cc(S(=O)(=O)N(C)C)ccc1Br	3.1*	-206	7	0	21	0.8
O=C1CSC(c2ccccc2)N1c1nnc(C23CC4CC(CC(C4)C2)C3)s1 (stereo unspecified)	0.9	14	27	0	14	0.9
